The values that follow come from PubChem BioAssay (NCATS).

Molecules are shown by their SMILES. Results filed as inconclusive are left out. Values without a mark were called inactive. The source made the active and inactive calls. The call rests on the fitted dose curve; in most records, active means well fitted inhibition curve with a large enough effect; inconclusive means small, poorly fitted or top-dose-only effect; inactive means no such curve, though single readings can be large or run the other way.
On the % scale 0 is the no-effect control and ±100 the full control effect; potency means the concentration at half of the fitted maximal effect.

The assay is described as follows: Primary qHTS for inhibitors of nuclear receptor binding SET domain protein 2 (NSD2) in an RCH-ACV wild type WT cells (2C) (AID 1645877). Further: nearly all actives have a fitted effect of over 70% in size. The note with it: RCH-ACV (leukaemia line) NSD2 WT (2C) viability, CellTiter-Glo, 72 h; series mostly up to 44.9 µM; activity change, negative = cell killing: at the top concentration. On the technique in general: Quantitative high-throughput screening tests each substance at several concentrations.
As for `Cc1cccc(/C=N/Nc2cc(N3CCOCC3)nc(OCCc3ccccn3)n2)c1`, the Potency is 0.296 µM (active).
Consider `NS(=O)(=O)c1ccc(Cc2c(-c3cccc(-c4ccccc4)c3)nn(-c3nc(C(=O)O)cs3)c2CC2CC2)cc1`, for which the Potency was 5.25 µM (active).
For `C[C@H]1[C@H](C)CC[C@]2(C(=O)O)CC[C@]3(C)C(=CC[C@@H]4[C@@]5(C)CC[C@H](O)C(C)(C)[C@@H]5CC[C@]43C)[C@H]12`, the “activity change, negative = cell killing” value is -2.48%.
With `COc1ccc([C@@H](O)[C@@H](C)Oc2ccc([C@H]3O[C@H](c4ccc(O[C@H](C)[C@H](O)c5ccc(OC)c(OC)c5)c(OC)c4)[C@H](C)[C@H]3C)cc2OC)cc1OC`, the Potency was 5.25 µM (active).
Still for that read-out and setting: for `CN(C)C[C@@H]1CCn2cc(c3ccccc32)C2=C(C(=O)NC2=O)c2cn(c3ccccc23)CCO1` the value was 6.61 µM (active).
For `COc1cc2nccc(Oc3ccc(NC(=O)c4cn(C(C)C)c(=O)n(-c5ccc(F)cc5)c4=O)cc3F)c2cc1OC`, the “activity change, negative = cell killing” value is -1.43%.
Turning to `C[C@H](NC(=O)CCC(F)(F)F)C(=O)N[C@@H]1C(=O)N(CCO)c2ncccc2-c2ccccc21`, the “activity change, negative = cell killing” value is -8.51%.
As for `CC(=NNC(=O)c1cccc(S(=O)(=O)N2CCOCC2)c1)c1cc(Cl)ccc1O`, the Potency is 1.48 µM (active).
For `C[C@H](CCC(=O)O)[C@H]1CC[C@H]2[C@@H]3[C@@H](O)C[C@@H]4C[C@H](O)CC[C@]4(C)[C@H]3CC[C@]12C`, the compound was classed as inactive.
Consider `Clc1cccc(-c2ccc(-c3nnc(CCCc4ccc5cccnc5n4)o3)cc2)c1`, for which the “activity change, negative = cell killing” value is 8.28%.
For `C=C1CCC2[C@](C)(CO)C(O)CC[C@]2(C)C1C/C=C1/C(=O)OCC1O` (stereo partly drawn), the Potency was 7.42 µM (active).
Consider `Cc1c(-c2cnccn2)ssc1=S`, for which the Potency was 13.2 µM (active).
Consider `CC1(C(=O)O)CCC2(C)CCC3(C)C(=CC(=O)C4C5(C)CCC(OC6OC(C(=O)O)C(O)C(O)C6OC6OC(C(=O)O)C(O)C(O)C6O)C(C)(C)C5CCC43C)C2C1` (stereo not drawn), for which the outcome was inactive.
